Only some compounds are listed: those with a hit (about 6.7% of all), similar ones and a draw of the others.
C diff growth: inhibitors of Clostridium difficile growth; Clostridium difficile clinical isolate growth, OD600, 24 h; hits give low values; growth activity, negative = inhibition, % at 16 µg/mL (by protocol); actives 0.25% (n = 86,000);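 active = mean growth activity at or below -80% and every replicate also at or below -80%; inconclusive = mean at or below -80% but some replicate above -80%; inactive = mean growth activity above -80%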
T cruzi growth-1: inhibitors of T. cruzi proliferation; actives 5.9% (n = 77,000); inhibition, % at 8.34 µM; T. cruzi beta-gal in NIH3T3, GalScreen luminescence, 90 h; AID 624255;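 active = mean inhibition above about 93%, with at least 55% of replicates each passing it, limit read from the data, passing the limit was not always enough; inconclusive = only one of those two conditions holds; inactive = neither condition holds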
Pf Dd2 growth: inhibitors of Plasmodium falciparum Dd2 growth; AID 1159554; activity change, % at 10 µM; P. falciparum Dd2 growth, SYBR Green, 72 h; hits give low values; actives 2.3% (n = 94,000); in the data active = activity change below about -80%; inconclusive = no clear call, values can overlap the other calls
T cruzi growth-2: blocks T. cruzi growth in NIH3T3 host cells; T. cruzi beta-gal in NIH3T3, GalScreen luminescence, 90 h; actives 72% (n = 5,600); shares compounds with T cruzi growth-1; inhibition, % at 8.35 µM; AID 651739;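 active = mean replicate inhibition above about 95% and at least 55% of replicates individually reaching it, limit read from the data; inconclusive = only one of the two criteria is met; inactive = neither criterion is met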
T cruzi growth-3: blocks T. cruzi growth in NIH3T3 host cells. shares compounds with T cruzi growth-1. T. cruzi beta-gal in NIH3T3, GalScreen luminescence, 90 h. inhibition, % at 2.09 µM. actives 21% (n = 5,600). AID 651740;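 active = mean inhibition above about 95%, with at least 55% of replicates also reaching it, limit read from the data; inconclusive = meets just one of the two conditions; inactive = meets neither condition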
NIH3T3 tox: NIH/3T3 (mouse) viability loss | cytotoxicity (signal decrease), % at 8.35 µM | AID 651742 | actives 14% (n = 5,600) | shares compounds with T cruzi growth-1 | NIH/3T3 viability, CellTiter-Glo ATP luminescence, 90 h;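 active = mean signal decrease across replicates above about 35% based on untreated-well scatter, with enough replicates individually passing, limit read from the data; inconclusive = no rule stated though some were filed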
NIH3T3 tox 2: cytotoxicity in mouse NIH/3T3 fibroblasts; NIH/3T3 viability, CellTiter-Glo ATP luminescence, 90 h; actives 56% (n = 5,600); shares compounds with T cruzi growth-1; inhibition, % at 24.9 µM;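 active = mean loss of cell viability signal at or above a set limit, and enough replicates individually reaching it; inconclusive = meets only the mean limit or only the replicate share; inactive = meets neither condition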
Large screens that a line does not name were inactive (follow-up assays come after a bar, where shown).

O=C(Nc1ccc2c(c1)OCO2)N[C@H]1CC[C@@H](CCNC(=O)C2CC2)O[C@H]1CO	none (no result: C diff growth)
CS(=O)(=O)N1CCCCN2[C@H](CO)[C@@H](c3ccc(C#Cc4ccccn4)cc3)[C@H]2C1	T cruzi growth-1 inconclusive | T cruzi growth-2 inactive | T cruzi growth-3 inactive | NIH3T3 tox inactive | NIH3T3 tox 2 inactive
COc1ccc2c3c(n(C)c2c1)[C@H](CO)N(C(=O)Nc1ccc(F)cc1)CC31CCN(C(=O)c2ccccc2F)CC1	none (no result: T cruzi growth-1)
C[C@@H]1CN([C@H](C)CO)C(=O)c2cc(NC(=O)C3CCCCC3)ccc2O[C@@H](C)CCCCO[C@H]1CN(C)S(=O)(=O)c1ccccc1	none
O=C(NCCN1CCCCC1)[C@@H]1[C@@H](CO)[C@@H]2Cn3c(cccc3=O)[C@H]1N2C(=O)C1CCCCC1	none
C[C@H](CO)N1C[C@H](C)[C@@H](CN(C)S(=O)(=O)c2ccc(Cl)cc2)OCCCC[C@H](C)Oc2ccc(NS(=O)(=O)c3ccc(F)cc3)cc2C1=O	none
O=C(Nc1ccccc1F)N1CCCCN2[C@H](C1)[C@@H](c1ccc(C#Cc3cccnc3)cc1)[C@@H]2CO	T cruzi growth-1 104 | T cruzi growth-2 106 | T cruzi growth-3 inactive | NIH3T3 tox inactive | NIH3T3 tox 2 65
CC(C)CC#Cc1cnc2c(c1)C(=O)N([C@@H](C)CO)C[C@@H](C)[C@H](CN(C)Cc1cccc(F)c1)O2	T cruzi growth-1 103 | T cruzi growth-2 104 | T cruzi growth-3 inactive | NIH3T3 tox inactive | NIH3T3 tox 2 107
COc1ccc(NC(=O)N(C)C[C@@H]2OCCCC[C@@H](C)Oc3ccc(NS(=O)(=O)c4ccc(OC)cc4)cc3C(=O)N([C@@H](C)CO)C[C@@H]2C)cc1	none (no result: T cruzi growth-1)
CC(C)CC#Cc1ccc2c(c1)O[C@@H](CN(C)C(=O)c1ccccc1)[C@@H](C)CN([C@H](C)CO)S2(=O)=O	none (no result: T cruzi growth-1)
COc1ccc(S(=O)(=O)Nc2ccc3c(c2)CC(=O)N([C@@H](C)CO)C[C@@H](C)[C@@H](CN(C)Cc2ccc(C(F)(F)F)cc2)O3)cc1	none
C[C@@H]1CN([C@@H](C)CO)C(=O)c2cc(Br)cnc2O[C@H]1CN(C)Cc1ccccn1	none (no result: T cruzi growth-1)
C[C@@H]1CN([C@H](C)CO)S(=O)(=O)c2ccc(-c3ccncc3)cc2O[C@H]1CN(C)C(=O)Nc1ccc(F)cc1	T cruzi growth-1 101 | T cruzi growth-2 inactive | T cruzi growth-3 inactive | NIH3T3 tox inactive | NIH3T3 tox 2 75
COc1ccc(NC(=O)N(C)C[C@H]2Oc3c(NS(=O)(=O)c4ccc(Cl)cc4)cccc3C(=O)N([C@H](C)CO)C[C@@H]2C)cc1	none
CO[C@@H]1CN(C)C(=O)c2cc(NC(=O)c3ccccc3F)ccc2OC[C@H](C)N(C(=O)c2ccccc2F)C[C@@H]1C	T cruzi growth-1 102, Pf Dd2 growth -83 (no result: C diff growth) | T cruzi growth-2 inactive | T cruzi growth-3 inactive | NIH3T3 tox inactive | NIH3T3 tox 2 40
O=C(C[C@H]1C[C@@H]2c3cc(NC(=O)Nc4ccccc4)ccc3O[C@@H]2[C@H](CO)O1)NCc1ccccn1	none
C[C@@H]1CN([C@@H](C)CO)C(=O)c2cc(NC(=O)Cc3ccccc3)ccc2O[C@@H](C)CCCCO[C@@H]1CN(C)C(=O)c1ccncc1	none (no result: T cruzi growth-1)
C[C@H](CO)N1C[C@H](C)[C@H](CN(C)S(=O)(=O)c2ccc(F)cc2)Oc2ncc(-c3cccc(C(F)(F)F)c3)cc2C1=O	T cruzi growth-1 109 | T cruzi growth-2 102 | T cruzi growth-3 inactive | NIH3T3 tox 42 | NIH3T3 tox 2 54
C[C@@H]1CN([C@@H](C)CO)C(=O)c2cc(NS(=O)(=O)c3ccc(Cl)cc3)ccc2O[C@@H](C)CCCCO[C@@H]1CN(C)S(=O)(=O)c1ccc(Cl)cc1	T cruzi growth-1 97.9 | T cruzi growth-2 100.6 | T cruzi growth-3 114.5 | NIH3T3 tox inactive | NIH3T3 tox 2 inactive
Cc1ccc(S(=O)(=O)Nc2ccc3c(c2)C(=O)N([C@@H](C)CO)C[C@@H](C)[C@@H](CN(C)S(=O)(=O)c2ccccc2)OCCCC[C@H](C)O3)cc1	T cruzi growth-1 97 | T cruzi growth-2 102 | T cruzi growth-3 inactive | NIH3T3 tox inactive | NIH3T3 tox 2 inactive
C[C@H](CO)N1C[C@H](C)[C@H](CN(C)Cc2cccc(F)c2)OCc2ccccc2-c2c(n(C)c3ccccc23)C1=O	none (no result: T cruzi growth-1)
C[C@@H]1CN([C@@H](C)CO)S(=O)(=O)c2ccc(C#Cc3ccccc3)cc2O[C@@H]1CN(C)C(=O)Nc1ccc2c(c1)OCO2	T cruzi growth-1 131, Pf Dd2 growth inconclusive | T cruzi growth-2 107 | T cruzi growth-3 inconclusive | NIH3T3 tox inactive | NIH3T3 tox 2 30
CCCNC(=O)C[C@H]1C[C@@H]2c3cc(NC(=O)CN(C)C)ccc3O[C@@H]2[C@H](CO)O1	none
C[C@H]1CN([C@@H](C)CO)C(=O)c2cc(NS(=O)(=O)c3ccc(Cl)cc3)ccc2O[C@@H]1CN(C)Cc1ccc(C(F)(F)F)cc1	T cruzi growth-1 inconclusive | T cruzi growth-2 111.2 | T cruzi growth-3 inactive | NIH3T3 tox inactive | NIH3T3 tox 2 102.8
O=C(C[C@@H]1C=C[C@H](NC(=O)Nc2ccc(F)cc2)[C@@H](CO)O1)NCc1ccccn1	none
CCC(=O)N1C[C@H]2[C@@H](c3ccccc31)[C@H](CO)N2C(=O)CC	T cruzi growth-1 104 | T cruzi growth-2 inactive | T cruzi growth-3 inactive | NIH3T3 tox inactive | NIH3T3 tox 2 inactive
C[C@H]1CN([C@@H](C)CO)S(=O)(=O)c2ccc(C#CC3CCCC3)cc2O[C@H]1CN(C)C(=O)c1cccc(F)c1	T cruzi growth-1 124 (no result: C diff growth) | T cruzi growth-2 inactive | T cruzi growth-3 inactive | NIH3T3 tox inactive | NIH3T3 tox 2 103
Cc1cccc(-c2ccc([C@H]3[C@@H](CO)N4CCCCN(S(=O)(=O)c5cccs5)C[C@H]34)cc2)c1	none
COc1cccc(S(=O)(=O)N2C[C@H](O)COC[C@H]3O[C@@H](CC(=O)N4CCOCC4)CC[C@@H]32)c1	T cruzi growth-1 inconclusive (no result: C diff growth) | T cruzi growth-2 inactive | T cruzi growth-3 inactive | NIH3T3 tox inactive | NIH3T3 tox 2 inactive
CCCC#Cc1ccc2c(c1)O[C@H](CN(C)C(=O)c1ccncc1)[C@@H](C)CN([C@@H](C)CO)S2(=O)=O	none
COc1ccc(C#Cc2cnc3c(c2)C(=O)N([C@H](C)CO)C[C@H](C)[C@H](CN(C)C)O3)cc1	T cruzi growth-1 101 | T cruzi growth-2 inactive | T cruzi growth-3 inactive | NIH3T3 tox inactive | NIH3T3 tox 2 65
CC(C)CC#Cc1cnc2c(c1)C(=O)N([C@@H](C)CO)C[C@@H](C)[C@H](CN(C)C(=O)Nc1cc(F)ccc1F)O2	T cruzi growth-1 115 | T cruzi growth-2 101 | T cruzi growth-3 100 | NIH3T3 tox inactive | NIH3T3 tox 2 74
C[C@@H]1CCCCO[C@@H](CN(C)C(=O)Nc2ccc3c(c2)OCO3)[C@@H](C)CN([C@H](C)CO)C(=O)c2cc(NS(=O)(=O)c3ccc(Cl)cc3)ccc2O1	none
